Of roughly 7,900 targets only a part is listed; those with a hit were picked by preference. About 0.6% of all pairs of compound and target were hits.
Tests used:
Experiment in all cases: log2 fold change, soluble protein after heating vs DMSO (PISA); higher = thermal stabilisation; K562 cells, 10 uM, 30 min; active = over 0.2 and 3.5 SD of the protein, either way, in both replicates (recomputed)
[1] = compound: COC1=CC=C(C=C1)CN2C=CC3=C2C=C(C=C3)C(=O)NO
Outline: (§1)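 K562 cells at 2×10^6 cells/mL were treated for 30 min with 10 μM compound, and aliquots were heated for 3 min over 48°C-58°C before pooling. Extraction used PBS with 0.5% NP-40 at 4°C, and soluble protein was the supernatant after 21,000xg for 90 min, measured by TMTpro 16plex LC-MS/MS with channel sums equalised. Thermal stability values, relative to control samples and from duplicates, are log2 fold changes.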

filanesib = compound: CON(C)C(=O)N1N=C(c2cc(F)ccc2F)S[C@@]1(CCCN)c1ccccc1 [filanesib]
Outline: as §1

zotarolimus = compound: CO[C@H]1C[C@@H]2CC[C@@H](C)[C@@](O)(O2)C(=O)C(=O)N2CCCC[C@H]2C(=O)O[C@H]([C@H](C)C[C@@H]2CC[C@H](n3cnnn3)[C@H](OC)C2)CC(=O)[C@H](C)/C=C(\C)[C@@H](O)[C@@H](OC)C(=O)[C@H](C)C[C@H](C)/C=C/C=C/C=C/1C [zotarolimus]
Outline: as §1

idasanutlin = compound: COc1cc(C(=O)O)ccc1NC(=O)[C@@H]1N[C@@H](CC(C)(C)C)[C@](C#N)(c2ccc(Cl)cc2F)[C@H]1c1cccc(Cl)c1F [idasanutlin]
Outline: as §1

alisertib = compound: COc1cc(Nc2ncc3c(n2)-c2ccc(Cl)cc2C(c2c(F)cccc2OC)=NC3)ccc1C(=O)O [alisertib]
Outline: as §1

[2] = compound: COc1cc2nc(-c3cc(F)ccc3O)nc(N[C@@H]3CNC[C@H]3C(C)(C)O)c2cc1OC
Outline: as §1

gefitinib = compound: COc1cc2ncnc(Nc3ccc(F)c(Cl)c3)c2cc1OCCCN1CCOCC1 [gefitinib]
Outline: as §1

[3] = compound: COc1cccc2cc(-c3nc([C@H]4CC[C@H](C(=O)O)CC4)n4ncnc(N)c34)[nH]c12
Outline: as §1

lapatinib = compound: CS(=O)(=O)CCNCc1ccc(-c2ccc3ncnc(Nc4ccc(OCc5cccc(F)c5)c(Cl)c4)c3c2)o1 [lapatinib]
Outline: as §1

pictilisib = compound: CS(=O)(=O)N1CCN(Cc2cc3nc(-c4cccc5[nH]ncc45)nc(N4CCOCC4)c3s2)CC1 [pictilisib]
Outline: as §1

Measured: log2 fold change

GAK (UniProt O14976)
Chain of UniProt O14976 (O14976 whole entry, looked up): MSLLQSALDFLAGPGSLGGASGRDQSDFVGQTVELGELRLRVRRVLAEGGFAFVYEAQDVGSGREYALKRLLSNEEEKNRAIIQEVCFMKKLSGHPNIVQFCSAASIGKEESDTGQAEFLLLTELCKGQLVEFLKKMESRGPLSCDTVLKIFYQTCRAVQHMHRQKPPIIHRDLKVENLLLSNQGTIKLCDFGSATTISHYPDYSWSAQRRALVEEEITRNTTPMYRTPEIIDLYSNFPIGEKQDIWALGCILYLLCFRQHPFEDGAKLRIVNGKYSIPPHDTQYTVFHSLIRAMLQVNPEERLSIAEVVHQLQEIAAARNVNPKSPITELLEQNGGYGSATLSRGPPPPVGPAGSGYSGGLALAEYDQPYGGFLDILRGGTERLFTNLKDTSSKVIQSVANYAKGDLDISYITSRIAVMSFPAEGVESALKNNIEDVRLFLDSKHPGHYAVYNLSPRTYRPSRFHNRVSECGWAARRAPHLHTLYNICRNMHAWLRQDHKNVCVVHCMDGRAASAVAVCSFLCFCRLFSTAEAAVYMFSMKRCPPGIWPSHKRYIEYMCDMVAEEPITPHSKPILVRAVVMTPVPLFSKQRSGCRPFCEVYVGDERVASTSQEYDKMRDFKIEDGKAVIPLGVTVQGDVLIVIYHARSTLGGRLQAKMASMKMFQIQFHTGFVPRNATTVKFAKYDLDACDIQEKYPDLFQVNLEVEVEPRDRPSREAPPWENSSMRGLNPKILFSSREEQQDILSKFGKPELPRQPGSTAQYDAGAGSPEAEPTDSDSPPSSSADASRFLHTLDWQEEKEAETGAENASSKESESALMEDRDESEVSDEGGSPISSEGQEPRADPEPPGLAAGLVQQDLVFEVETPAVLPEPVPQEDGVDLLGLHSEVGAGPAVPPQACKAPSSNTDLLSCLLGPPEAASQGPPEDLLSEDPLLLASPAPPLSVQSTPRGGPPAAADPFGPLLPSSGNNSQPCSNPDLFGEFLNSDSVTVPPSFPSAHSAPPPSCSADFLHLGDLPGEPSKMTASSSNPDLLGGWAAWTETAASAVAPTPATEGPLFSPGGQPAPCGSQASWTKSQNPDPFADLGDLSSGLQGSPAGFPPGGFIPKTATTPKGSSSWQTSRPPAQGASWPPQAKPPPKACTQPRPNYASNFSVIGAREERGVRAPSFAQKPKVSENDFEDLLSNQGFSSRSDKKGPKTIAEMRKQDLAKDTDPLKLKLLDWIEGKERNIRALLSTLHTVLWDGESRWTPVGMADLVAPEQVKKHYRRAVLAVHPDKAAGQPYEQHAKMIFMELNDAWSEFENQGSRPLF
inactive: [1] -0.013 | filanesib 0.024 | zotarolimus 0.033 | idasanutlin -0.748 | alisertib -0.025 | [2] 1.44 | gefitinib 0.84 | [3] -0.107 | lapatinib 0.143 | pictilisib 0.226

HAT1 (UniProt O14929)
Chain of UniProt O14929 (O14929 whole entry, looked up): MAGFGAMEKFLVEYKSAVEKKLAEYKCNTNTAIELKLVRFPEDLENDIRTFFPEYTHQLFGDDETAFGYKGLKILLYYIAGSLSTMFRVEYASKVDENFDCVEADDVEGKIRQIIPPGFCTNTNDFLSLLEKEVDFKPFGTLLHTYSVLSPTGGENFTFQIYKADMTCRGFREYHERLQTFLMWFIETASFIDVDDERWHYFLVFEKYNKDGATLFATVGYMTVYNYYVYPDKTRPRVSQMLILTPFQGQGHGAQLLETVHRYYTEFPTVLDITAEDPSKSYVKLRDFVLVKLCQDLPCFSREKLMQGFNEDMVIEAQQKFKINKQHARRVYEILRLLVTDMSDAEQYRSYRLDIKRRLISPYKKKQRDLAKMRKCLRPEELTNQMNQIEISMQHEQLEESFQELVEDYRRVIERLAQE
inactive: [1] 0.14 | filanesib -0.049 | zotarolimus 0.075 | idasanutlin 0.055 | alisertib 0.019 | [2] 0.066 | gefitinib 0.008 | [3] -0.014 | lapatinib -0.002 | pictilisib -0.076

IFRD1 (UniProt O00458)
Chain of UniProt O00458 (O00458 whole entry, looked up): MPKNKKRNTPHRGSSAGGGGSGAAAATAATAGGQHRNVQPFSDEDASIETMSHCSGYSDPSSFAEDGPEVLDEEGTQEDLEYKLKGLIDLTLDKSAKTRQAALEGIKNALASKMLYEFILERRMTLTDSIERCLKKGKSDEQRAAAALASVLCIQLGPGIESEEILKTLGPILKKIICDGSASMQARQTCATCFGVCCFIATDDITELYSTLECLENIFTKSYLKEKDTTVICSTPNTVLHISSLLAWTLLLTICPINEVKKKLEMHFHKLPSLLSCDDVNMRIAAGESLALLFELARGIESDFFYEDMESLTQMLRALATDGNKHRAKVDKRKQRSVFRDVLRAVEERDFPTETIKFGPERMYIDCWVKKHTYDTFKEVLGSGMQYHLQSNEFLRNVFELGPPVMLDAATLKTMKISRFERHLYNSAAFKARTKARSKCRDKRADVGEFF
inactive: [1] -0.07 | filanesib -0.017 | zotarolimus 0.071 | idasanutlin -0.042 | alisertib -0.008 | [2] -0.25 | gefitinib 0.199 | [3] 0.253 | lapatinib 0.069 | pictilisib 0.214

H2AZ1 (UniProt P0C0S5)
Chain of UniProt P0C0S5 (P0C0S5 whole entry, looked up): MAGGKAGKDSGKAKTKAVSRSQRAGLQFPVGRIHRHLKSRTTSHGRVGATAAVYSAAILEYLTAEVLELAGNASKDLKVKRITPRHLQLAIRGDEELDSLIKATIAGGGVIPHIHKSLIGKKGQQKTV
inactive: [1] 0.05 | filanesib 0.353 | zotarolimus -0.113 | idasanutlin 0.266 | alisertib 0.039 | [2] -0.046 | gefitinib 0.121 | [3] -0.161 | lapatinib 0 | pictilisib -0.09

FDPS (UniProt P14324)
Chain of UniProt P14324 (P14324 whole entry, looked up): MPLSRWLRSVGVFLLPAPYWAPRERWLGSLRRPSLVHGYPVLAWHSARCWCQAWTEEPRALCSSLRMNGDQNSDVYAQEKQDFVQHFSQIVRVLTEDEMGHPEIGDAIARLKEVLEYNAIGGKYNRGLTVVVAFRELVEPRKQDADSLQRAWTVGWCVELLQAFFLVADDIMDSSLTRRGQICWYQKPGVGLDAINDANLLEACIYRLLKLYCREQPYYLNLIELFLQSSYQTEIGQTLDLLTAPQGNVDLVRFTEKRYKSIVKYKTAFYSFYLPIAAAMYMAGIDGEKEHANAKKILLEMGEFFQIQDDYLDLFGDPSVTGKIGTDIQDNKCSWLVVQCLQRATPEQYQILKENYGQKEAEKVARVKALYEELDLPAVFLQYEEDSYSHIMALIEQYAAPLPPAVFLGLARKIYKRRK
inactive: [1] 0.048 | filanesib -0.246 | zotarolimus 0.019 | idasanutlin -0.063 | alisertib 0.066 | [2] 0.118 | gefitinib -0.047 | [3] 0.009 | lapatinib -0.018 | pictilisib -0.076

GAB2 (UniProt Q9UQC2)
inactive: [1] 0.044 | filanesib -0.053 | zotarolimus -0.145 | idasanutlin 0.084 | alisertib 0.007 | [2] -0.526 | [3] -0.236 | lapatinib 0.033 | pictilisib -0.348

IFI30 (UniProt P13284)
inactive: [1] 0.04 | filanesib 0.061 | zotarolimus 0.06 | idasanutlin 0.027 | alisertib -0.11 | [2] -0.133 | gefitinib -0.035 | [3] 0.01 | lapatinib 0.147 | pictilisib -0.02

GAGE12F (UniProt P0CL80)
Chain of UniProt P0CL80 (P0CL80 whole entry, looked up): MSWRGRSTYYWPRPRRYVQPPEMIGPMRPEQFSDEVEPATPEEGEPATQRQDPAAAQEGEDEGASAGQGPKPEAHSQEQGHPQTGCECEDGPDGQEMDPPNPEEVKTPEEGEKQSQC
inactive: [1] -0.007 | filanesib 0.02 | zotarolimus -0.054 | idasanutlin 0.055 | alisertib -0.312 | [2] -0.02 | gefitinib -0.03 | [3] 0.123 | lapatinib -0.028 | pictilisib 0.108

GLIPR2 (UniProt Q9H4G4)
Chain of UniProt Q9H4G4 (Q9H4G4 whole entry, looked up): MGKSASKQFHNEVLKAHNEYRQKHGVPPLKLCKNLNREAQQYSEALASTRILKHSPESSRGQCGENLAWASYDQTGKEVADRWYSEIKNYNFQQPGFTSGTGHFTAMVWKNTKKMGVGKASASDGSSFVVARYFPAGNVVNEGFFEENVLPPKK
inactive: [1] 0 | filanesib -0.147 | zotarolimus 0.024 | idasanutlin 0.096 | alisertib -0.031 | [2] -0.239 | [3] -0.036 | lapatinib 0.103 | pictilisib -0.011

HNRNPF (UniProt P52597)
Chain of UniProt P52597 (P52597 whole entry, looked up): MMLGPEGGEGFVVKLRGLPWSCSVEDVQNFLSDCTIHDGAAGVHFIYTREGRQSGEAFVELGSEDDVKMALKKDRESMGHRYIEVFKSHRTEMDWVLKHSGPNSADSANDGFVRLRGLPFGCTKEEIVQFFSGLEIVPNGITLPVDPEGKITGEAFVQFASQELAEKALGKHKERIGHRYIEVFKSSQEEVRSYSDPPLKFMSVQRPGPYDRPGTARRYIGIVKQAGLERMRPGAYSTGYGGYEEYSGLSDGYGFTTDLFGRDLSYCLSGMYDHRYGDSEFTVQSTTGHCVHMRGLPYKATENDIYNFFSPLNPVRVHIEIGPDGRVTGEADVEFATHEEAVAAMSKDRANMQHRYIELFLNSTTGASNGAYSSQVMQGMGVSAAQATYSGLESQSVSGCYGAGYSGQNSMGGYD
inactive: [1] 0.059 | filanesib -0.03 | zotarolimus 0.046 | idasanutlin 0.073 | alisertib 0.03 | [2] -0.036 | gefitinib -0.034 | [3] -0.026 | lapatinib 0.008 | pictilisib -0.088

FKBP7 (UniProt Q9Y680)
Chain of UniProt Q9Y680 (Q9Y680 whole entry, looked up): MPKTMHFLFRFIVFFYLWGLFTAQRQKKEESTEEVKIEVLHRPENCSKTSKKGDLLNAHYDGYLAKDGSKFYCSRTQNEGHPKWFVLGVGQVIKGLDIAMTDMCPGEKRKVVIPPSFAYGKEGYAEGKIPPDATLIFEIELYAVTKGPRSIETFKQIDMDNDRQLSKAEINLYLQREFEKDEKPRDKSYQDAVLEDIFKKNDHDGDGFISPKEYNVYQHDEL
inactive: [1] -0.152 | filanesib -0.036 | zotarolimus -0.029 | idasanutlin 0.047 | alisertib -0.063 | [2] 0.047 | gefitinib 0.086 | [3] 0.003 | lapatinib -0.065 | pictilisib -0.007

HMG20A (UniProt Q9NP66)
Chain of UniProt Q9NP66 (Q9NP66 whole entry, looked up): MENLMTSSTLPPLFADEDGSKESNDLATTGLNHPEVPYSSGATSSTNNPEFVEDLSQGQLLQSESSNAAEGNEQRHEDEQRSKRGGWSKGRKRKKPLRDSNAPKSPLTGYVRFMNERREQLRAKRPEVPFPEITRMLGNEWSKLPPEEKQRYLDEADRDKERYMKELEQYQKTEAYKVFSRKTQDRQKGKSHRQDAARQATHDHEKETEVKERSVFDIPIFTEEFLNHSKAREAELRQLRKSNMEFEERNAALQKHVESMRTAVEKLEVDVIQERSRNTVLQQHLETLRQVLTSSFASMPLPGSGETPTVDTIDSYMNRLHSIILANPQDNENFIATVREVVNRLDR
inactive: [1] -0.045 | filanesib 0.05 | zotarolimus 0.078 | idasanutlin -0.21 | alisertib -0.016 | [2] 0.147 | gefitinib 0.065 | [3] -0.021 | lapatinib -0.088 | pictilisib 0.145

HMGB3 (UniProt O15347)
Chain of UniProt O15347 (O15347 whole entry, looked up): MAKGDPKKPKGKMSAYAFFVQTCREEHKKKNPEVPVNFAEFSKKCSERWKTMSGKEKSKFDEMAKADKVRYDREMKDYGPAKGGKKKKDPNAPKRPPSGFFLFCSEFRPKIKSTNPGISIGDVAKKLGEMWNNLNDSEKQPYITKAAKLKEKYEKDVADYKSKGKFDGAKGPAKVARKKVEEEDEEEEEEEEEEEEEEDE
inactive: [1] 0.037 | filanesib -0.001 | zotarolimus 0.012 | idasanutlin 0.045 | alisertib -0.064 | [2] -0.031 | gefitinib -0.033 | [3] 0 | lapatinib 0.062 | pictilisib -0.044

FKBP4 (UniProt Q02790)
inactive: [1] 0.015 | filanesib -0.066 | zotarolimus 0.077 | idasanutlin -0.048 | alisertib -0.018 | [2] 0.031 | gefitinib 0.008 | [3] 0.009 | lapatinib -0.062 | pictilisib 0.027

FOXO3 (UniProt O43524)
Chain of UniProt O43524 (O43524 whole entry, looked up): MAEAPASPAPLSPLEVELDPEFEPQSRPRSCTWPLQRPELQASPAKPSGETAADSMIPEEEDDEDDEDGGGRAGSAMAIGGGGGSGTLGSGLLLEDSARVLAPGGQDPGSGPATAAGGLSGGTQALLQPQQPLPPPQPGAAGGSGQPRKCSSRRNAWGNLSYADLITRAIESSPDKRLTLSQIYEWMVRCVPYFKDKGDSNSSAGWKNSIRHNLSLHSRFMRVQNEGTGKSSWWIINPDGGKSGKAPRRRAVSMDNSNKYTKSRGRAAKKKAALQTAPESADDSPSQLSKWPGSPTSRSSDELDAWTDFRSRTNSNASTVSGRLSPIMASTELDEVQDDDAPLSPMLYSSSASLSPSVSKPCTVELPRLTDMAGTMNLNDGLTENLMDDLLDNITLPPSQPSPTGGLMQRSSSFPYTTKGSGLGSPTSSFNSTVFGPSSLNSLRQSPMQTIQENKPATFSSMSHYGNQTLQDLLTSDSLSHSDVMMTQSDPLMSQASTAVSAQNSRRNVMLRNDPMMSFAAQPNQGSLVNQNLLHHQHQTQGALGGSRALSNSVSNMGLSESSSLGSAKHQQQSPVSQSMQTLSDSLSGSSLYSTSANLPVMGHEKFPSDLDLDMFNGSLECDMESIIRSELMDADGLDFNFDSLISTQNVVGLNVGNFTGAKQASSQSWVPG
inactive: [1] 0.027 | filanesib -0.069 | zotarolimus 0.083 | idasanutlin 0.154 | alisertib 0.149 | [2] -0.067 | [3] -0.068 | lapatinib -0.106 | pictilisib -0.09
